Reference: article PMC10954555

molecular target: Probable ATP-dependent RNA helicase DDX23 (UniProt Q9BUQ8); assay: cross-link between two proteins; cross-linking mass spectrometry; other
Sequence (Q9BUQ8 whole entry): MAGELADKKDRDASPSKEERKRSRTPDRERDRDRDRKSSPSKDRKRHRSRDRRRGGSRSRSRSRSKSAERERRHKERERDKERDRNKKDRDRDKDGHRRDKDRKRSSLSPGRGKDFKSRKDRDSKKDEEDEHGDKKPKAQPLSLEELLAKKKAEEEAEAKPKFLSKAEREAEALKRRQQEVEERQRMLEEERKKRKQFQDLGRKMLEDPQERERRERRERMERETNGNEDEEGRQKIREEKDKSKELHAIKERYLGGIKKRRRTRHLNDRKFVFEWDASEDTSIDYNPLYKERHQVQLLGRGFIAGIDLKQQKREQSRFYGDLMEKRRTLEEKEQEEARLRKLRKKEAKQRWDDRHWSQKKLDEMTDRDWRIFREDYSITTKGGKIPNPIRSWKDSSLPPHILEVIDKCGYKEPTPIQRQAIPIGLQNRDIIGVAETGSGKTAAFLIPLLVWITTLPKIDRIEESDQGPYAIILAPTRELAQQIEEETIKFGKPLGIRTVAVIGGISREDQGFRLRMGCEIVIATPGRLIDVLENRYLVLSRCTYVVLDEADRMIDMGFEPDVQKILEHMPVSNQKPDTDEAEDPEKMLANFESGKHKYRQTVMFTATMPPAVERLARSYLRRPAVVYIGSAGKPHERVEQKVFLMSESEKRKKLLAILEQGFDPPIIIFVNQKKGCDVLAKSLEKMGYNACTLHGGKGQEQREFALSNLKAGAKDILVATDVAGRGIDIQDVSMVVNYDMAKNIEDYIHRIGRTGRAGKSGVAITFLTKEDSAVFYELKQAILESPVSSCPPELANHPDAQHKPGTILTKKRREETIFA

Listed as a hit, yes:
Pre-mRNA-processing factor 6, O94906
U4/U6.U5 tri-snRNP-associated protein 1, O43290
U5 small nuclear ribonucleoprotein 200 kDa helicase, O75643
116 kDa U5 small nuclear ribonucleoprotein component, Q15029
